Among all 24,000 compounds or so, about 1,200 (5%) were called active. Inconclusive results (about 2%) are left out. The rule behind the calls is not given here. Only a sample is shown.

By inhibition is commonly meant the drop in the measured response relative to a control, in per cent. Broadly, the CC50 is the concentration that lowers cell viability or growth by half.

A short description of this test: Mycobacterium tuberculosis H37Rv growth inhibition, putative kinase inhibitor library, confirmatory dose response (AID 2842).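 For inhibition: bacteria incubated one week before Alamar blue readout; 0% = bacteria only wells and 100% = bacteria with high antibiotic.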 Particulars: M. tuberculosis H37Rv growth inhibition; CC50: measured here: Vero cell cytotoxicity; inhibition: stronger effect = higher value.
For `CCOc1ccc(/C(O)=C2\C(=O)C(=O)N(CCCn3ccnc3)C2c2ccc(F)cc2)cc1Cl` (stereo not given), the inhibition was -17.6% (inactive).
As to `CSc1ccc2nc(Nc3ccc(F)cc3F)sc2c1`, the inhibition was 8.52% (inactive).
Same read-out and setting: the same measure for `C=CCOC(=O)C1=C(C)Nc2[nH]c(=O)[nH]c(=O)c2C1c1ccc(Cl)c(Cl)c1` (stereo not given): -6.17% (inactive); for `Nc1nc(SCC(=O)N2CCCCCC2)[nH]c(=O)c1NC(=O)c1ccco1`: -18.5% (inactive); for `O=C(Nc1nc(-c2ccc(Cl)cc2Cl)cs1)c1ccc2c(c1)OCCO2`: 0.34% (inactive).
Turning to `CC1=C(C(=O)Nc2ccc(Cl)cc2)C(c2ccccc2Cl)C(C#N)=C(SCC(N)=O)N1` (stereo not given), the inhibition is 71.6% (inactive).
Still for that read-out and setting: the same measure for `Cc1nc2sc(C(N)=O)c(N)c2c(-c2ccccc2)c1C(=O)Nc1ccccc1`: 1.79% (inactive); for `CCOC(=O)c1cnc2ccc(OCC)cc2c1Nc1cccc(Cl)c1C`: -5.22% (inactive).
`COc1ccc(-n2c(=O)[nH]cc(C(=O)Nc3ccc4c(c3)OCO4)c2=O)cc1OC`: the inhibition is 1.59% (inactive).
Still for that read-out and setting: the result for `Cc1ccccc1NC(=O)Cc1csc(NS(=O)(=O)c2ccc(Cl)cc2)n1` reads -5.2% (inactive).
`Cc1ccnc(NC(=O)NC2CC(=O)N(c3ccc(F)cc3)C2)c1` (stereo not given): the inhibition was 11.3% (inactive).
The same measure, in the same setting: the same measure for `CCOC(=O)c1oc2ccccc2c1NC(=O)c1ccc(F)c(F)c1`: 3.18% (inactive); for `CC1CCc2c(sc(NC(=O)c3ccc4ccccc4c3)c2C#N)C1` (stereo not given): 1.23% (inactive).
Same read-out and setting: the same measure for `CCCCCCCNC(=O)c1c(N)n(/N=C/c2ccco2)c2nc3ccccc3nc12`: -9.39% (inactive).
Same read-out and setting: the same measure for `O=C(O)COc1ccccc1/C=C1/SC(=S)N(NC(=O)c2ccco2)C1=O`: -1.98% (inactive); for `CNC(=O)c1c(NC(=O)CC2SC(=O)NC2=O)sc2c1CCCC2` (stereo not given): -3.54% (inactive).
On to `Cc1ccc(C(=O)Nc2cc(C)c3c(=O)oc4ccccc4c3n2)cc1[N+](=O)[O-]`, for which the inhibition was -2.97% (inactive).
Take `O=C(CN1N=NC2C(=O)N(c3ccc(Cl)cc3)C(=O)C21)Nc1ccccc1Cl` (stereo not given): the inhibition is 0.65% (inactive).
On the same count and under the same terms, the same measure for `COc1ccc(NC(=O)C2=C(C)Nc3ncnn3C2c2ccc(C#N)cc2)cc1` (stereo not given): -1.94% (inactive); for `COc1ccc(/C(O)=C2\C(=O)C(=O)N(CCCn3ccnc3)C2c2cccc(F)c2)cc1Cl` (stereo not given): -11.8% (inactive).
Still for that read-out and setting: the same measure for `O=C(CSc1nc2c(c(=O)n1-c1ccc(Cl)cc1)SCC2)Nc1ccc2c(c1)OCO2`: -11.7% (inactive); for `Cn1c(SCC(=O)N2CCOCC2)nnc1-c1c[nH]c2ccccc12`: -12.7% (inactive); for `O=C(Nc1nnc(-c2ccc(F)cc2)s1)c1ccccc1`: 8.84% (inactive).
As for `CCN1CCN(c2nc(Nc3ccc(OC)cc3)c3nccnc3n2)CC1`, the inhibition is -0.8% (inactive).
The same measure, in the same setting: the same measure for `CCc1ccc(NC(=O)CSc2nc(-c3cccs3)nc3c2c(=O)n(C)c(=O)n3C)cc1`: -5.83% (inactive); for `CCOc1ccc(C(=O)Nc2nnc(C34CC5CC(CC(C5)C3)C4)s2)cc1`: 9.95% (inactive); for `COc1ccc(CCNC(=O)C(=O)NCC(c2ccco2)N2CCc3ccccc32)cc1` (stereo not given): -2.72% (inactive).
On the same count and under the same terms, the result for `CSc1ccc2nc(Nc3cc(C)ccc3C)sc2c1` reads 13.8% (inactive); that for `COc1cc(CN2CCNC(=O)C2CC(=O)O)cc(OC)c1` (stereo not given), -0.59% (inactive).
Same read-out and setting: the result for `COCCOC(=O)C1=C(C)NC(=O)NC1c1ccc(OC)cc1` (stereo not given) reads -0.33% (inactive); that for `COC(=O)c1ccc(CSc2nnc3[nH]c(=O)c(C)c(C)n23)o1`, -3.33% (inactive); that for `CC(=O)Nc1ccc(NC(=O)CSc2ccc(-c3ccc(Cl)cc3)nn2)cc1`, 0% (inactive).
On to `O=C(COc1ccccc1F)NC1CC(=O)N(c2ccc(Cl)cc2)C1` (stereo not given), for which the inhibition is 7.9% (inactive).
Turning to `CCOc1cccc2c1OC(c1cccnc1)N1N=C(c3cccc(O)c3)CC21` (stereo not given), the inhibition was -10.5% (inactive).
On to `O=C(CC1Nc2cccc3cccc(c23)NC1=O)Nc1ccc(F)cc1` (stereo not given), for which the inhibition is 27.5% (inactive).
In the case of `COc1ccc2nc(NC(=O)c3cc(-c4ccccc4)nc4ccccc34)sc2c1`, the CC50 is over 40 µg/mL and the inhibition is 95.1% (inactive).
In the case of `COc1cccc(C(=O)COC(=O)c2cc3cc(Br)cc(OC)c3oc2=O)c1`, the inhibition was -0.935% (inactive).
Take `CCOC(=O)c1nn(-c2ccc(C)cc2)c(=O)cc1NCc1ccncc1`: the inhibition was -9.72% (inactive).
Same read-out and setting: the same measure for `COc1ccc(/C=C2\SC(=S)N(CCC(=O)Nc3nccs3)C2=O)cc1OC`: -4.88% (inactive); for `COc1ccccc1N1C(=O)N(c2cccc([N+](=O)[O-])c2)C2CS(=O)(=O)CC21` (stereo not given): -5.59% (inactive).
`CCS(=O)(=O)c1ccccc1C(=O)Nc1sc2c(c1C(N)=O)CCC(C)C2` (stereo not given): the inhibition is -17.6% (inactive).
Same read-out and setting: the result for `O=C(Nc1ccc(F)cc1)c1cn(Cc2ccccc2)cc2c(=O)n(-c3ccccc3)nc1-2` reads -8.1% (inactive).
For the compound `O=C(CCCc1ccccc1)Nc1c(C(=O)Nc2ccc3c(c2)OCO3)oc2ccccc12`, the inhibition was -0.74% (inactive).
The same measure, in the same setting: the same measure for `Fc1ccc2nc(Nc3nnc(-c4cccs4)o3)sc2c1`: 36% (inactive).
As to `COc1cccc(-c2nc(C(N)=O)c3[nH]c(=O)n(-c4ccccc4F)c3n2)c1`, the inhibition was -10.4% (inactive).
Regarding `Cc1ccc(NC(=O)c2oc3ccccc3c2NC(=O)c2ccc([N+](=O)[O-])cc2)cc1`, the inhibition is 3.31% (inactive).
For the compound `COc1ccc2cc(CCNC(=O)c3ccccc3OC)c(=O)[nH]c2c1`, the inhibition is 5.57% (inactive).
The same measure, in the same setting: the result for `Cc1c(C(=O)O)c2cc(O)ccc2n1C` reads 12.9% (inactive).
The same measure, in the same setting: the same measure for `O=C(CN1C(=O)CCC1=O)Nc1nc(-c2ccc(Cl)c(Cl)c2)cs1`: 0.41% (inactive); for `COc1ccc(Cl)cc1NC(=O)CSc1nnc(CCC(=O)O)c(=O)n1N`: -10.7% (inactive); for `O=C(Nc1nc2c(s1)CCCC2)c1coc2ccccc2c1=O`: -2.85% (inactive).
Same read-out and setting: the result for `O=C(NCc1ccc2[nH]c3c(c2c1)CCCC3)Nc1ccccc1` reads 62.6% (inactive).
Turning to `COc1ccc(Nc2ncnc(N)c2[N+](=O)[O-])c(OC)c1`, the inhibition was 0.53% (inactive).
Same read-out and setting: the same measure for `Cc1ccc(-c2csc(Nc3ccc(O)c(C(=O)O)c3)n2)cc1`: -6.04% (inactive).
